From PubChem BioAssay AID1903 (Southern Research Specialized Biocontainment Screening …, 2009)
Screen size: about 310,000 compounds; about 1,200 (0.39%) were called active. No rule for the calls is given here. The list is a sample of the results. Potency and affinity values are given separately.

molecular target: Large T antigen (Simian virus 40) (UniProt P03070); test: TAg ATPase/helicase activity blockers – biochemical (AID 1903); details: SV40 large T antigen ATPase/helicase inhibition assay; at 20 µM; hits give high values
Sequence (P03070 whole entry, looked up): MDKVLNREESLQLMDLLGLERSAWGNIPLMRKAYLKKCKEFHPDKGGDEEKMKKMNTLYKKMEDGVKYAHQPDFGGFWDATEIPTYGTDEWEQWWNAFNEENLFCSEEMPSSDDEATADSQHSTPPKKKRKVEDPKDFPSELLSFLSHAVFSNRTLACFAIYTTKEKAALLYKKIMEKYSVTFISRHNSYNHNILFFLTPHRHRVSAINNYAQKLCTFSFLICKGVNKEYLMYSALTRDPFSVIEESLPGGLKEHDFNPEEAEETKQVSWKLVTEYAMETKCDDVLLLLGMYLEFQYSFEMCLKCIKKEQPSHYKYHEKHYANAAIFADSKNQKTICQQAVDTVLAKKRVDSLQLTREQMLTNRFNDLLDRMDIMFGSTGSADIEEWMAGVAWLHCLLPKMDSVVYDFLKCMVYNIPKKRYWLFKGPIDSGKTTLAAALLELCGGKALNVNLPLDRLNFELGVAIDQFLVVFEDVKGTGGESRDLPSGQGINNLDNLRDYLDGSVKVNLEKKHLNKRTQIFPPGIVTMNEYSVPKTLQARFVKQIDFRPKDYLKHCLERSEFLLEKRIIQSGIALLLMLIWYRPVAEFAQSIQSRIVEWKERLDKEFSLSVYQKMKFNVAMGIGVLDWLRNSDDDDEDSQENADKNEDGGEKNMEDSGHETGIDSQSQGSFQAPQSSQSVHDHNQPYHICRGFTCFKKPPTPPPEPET

inhibition, inactive:
O=C1OCc2cc(NC(=O)C3CCCCC3)ccc21 2.69%
COc1cccc(-c2cc(CC3(O)CCN(CCCc4ccccc4)CC3)on2)c1 8.74%
Cc1ccc(S(=O)(=O)N2CCN(S(=O)(=O)N(C)C)CC2)c(C)c1 3.46%
COc1ccc(-n2c(C)cc(-c3csc(NC(=O)c4ccc(S(=O)(=O)N(C)C)cc4)n3)c2C)cc1 11.5%
Cc1c(CC(=O)NCCCC(=O)O)c(=O)oc2cc3oc4c(c3cc12)CCCC4 10%
CC(C)CCNC(=O)C1CC(=O)N(C2CCCC2)C1 (stereo not drawn) -3.66%
S=C(NCC1CCCO1)Nc1ccc(Cl)c(Cl)c1 (stereo not drawn) 13.5%
Cc1ccc(CCN2CC(C(=O)NCCCN3CCN(C)CC3)CC2=O)cc1 (stereo not drawn) 3.28%
c1ccc(-n2nnnc2-n2nnc3ccccc32)cc1 9.04%
COCCN=C1Sc2nc3ccc(C)cc3cc2CN1Cc1ccco1 19.9%
Cc1cccc2cc3c(nc12)SC(=NCC1CCCO1)N(Cc1ccco1)C3 (stereo not drawn) 26%
Cc1cccc(Nc2nc(-c3ccc(O)c(O)c3)cs2)n1 30.3%
Cc1ccc(Nc2nc(-c3ccc(F)cc3)cs2)nc1 9.89%
Oc1ccc(-c2csc(Nc3ncccn3)n2)cc1 6.13%
Cc1ccnc(Nc2nc(-c3ccc(O)c(O)c3)cs2)c1 32.9%
Oc1ccc(-c2csc(Nc3ccccn3)n2)cc1 22.2%
c1ccc(-c2csc(Nc3ncccn3)n2)cc1 0.05%
c1ccc(-c2csc(Nc3ccccn3)n2)cc1 9.23%
Cc1csc(Nc2cccc3ccccc23)n1 11.9%
Cc1c(/C(Cc2ccccc2)=N/O)c2ccccc2n1C 15.5%
COc1ccccc1N(Cc1ccccc1)S(=O)(=O)c1cccc(C(=O)Nc2cc(C)ccn2)c1 11.2%
O=C(Nc1ccc2c3c(cccc13)CC2)c1ccc(Br)o1 -1.82%
O=C(COC(=O)c1cc(S(=O)(=O)N2CCOCC2)ccc1Cl)Nc1ccc2c(c1)OCO2 -0.55%
O=C(Cn1nnc2ccccc21)NC1CCCCC1 7.66%
CC(C(N)=O)N1c2cccc3cccc(c23)S1(=O)=O (stereo not drawn) 5.84%
Cc1cc(C)c(OCC(=O)Nc2ccccn2)c([N+](=O)[O-])c1 4.36%
COCCCNC(=O)c1ccc2c(=O)n(Cc3ccc(OC)cc3)c(=O)[nH]c2c1 17.4%
COc1ccc(CCNC(=O)CNC(=O)Cn2cnc3sc(C)c(C)c3c2=O)cc1OC -8.68%
COc1ccc(Nc2ccc(Nc3ccc(OC)cc3)nn2)cc1 10.9%
COc1ccc(Nc2c(C)cccc2C)cc1 -1.03%
O=C(O)CC1c2ccccc2CCN1S(=O)(=O)c1ccccc1 (stereo not drawn) 16.2%
CCOCCc1nnc(NC(=O)Cc2ccc(Br)cc2)s1 4.12%
O=C(Cc1n[nH]c(=O)[nH]c1=O)N/N=C/c1cccc(O)c1 9.95%
Cc1ccc(Oc2nc3ccccc3n3c(C)nnc23)c(C)c1 1.35%
CCN(CC(=O)NC(=O)NC1CCCC1)Cc1ccccc1 14.2%
c1cn2c(Nc3ccc4c(c3)OCCO4)c(-c3ccc(N4CCOCC4)cc3)nc2cn1 29.1%
c1ccc(-c2nc3cnccn3c2Nc2ccc3c(c2)OCCO3)cc1 9.23%
Clc1ccc(-c2nc3cnccn3c2NC2CCCC2)cc1 8.26%
Cc1ccc(-c2nc3cnccn3c2Nc2ccc3c(c2)OCO3)cc1 25.3%
Fc1ccc(-c2nc3cnccn3c2NC2CCCC2)cc1 3.13%
COc1cc(-c2nc3cnccn3c2Nc2ccc(C(C)C)cc2)ccc1O 9.43%
COc1ccc(-c2nc3cnccn3c2Nc2ccc3c(c2)OCO3)cc1 21.4%
COc1cc(-c2nc3cnccn3c2Nc2ccc(C)cc2)ccc1O 37%
CC(=O)c1c(C)[nH]c(C(=O)OCc2c(F)cccc2Cl)c1C 20.8%
CN(C)C(=O)c1cn(-c2ccccc2)nc1-c1cc2ccccc2o1 0.09%
CCCC1CCC(c2ccc(/C(N)=N/O)cc2)CC1 (stereo not drawn) 4.39%
CC(=O)NC(N1CCCCC1)C(F)(F)C(F)(F)C(F)(F)C(F)F (stereo not drawn) -2.22%
Cc1c(Cl)cccc1NC(=S)N(CCCN1CCOCC1)Cc1cccs1 3.79%
Oc1ccc(-c2nc3ncccn3c2Nc2ccc3c(c2)OCCO3)cc1 13.3%
Clc1ccc(-c2nc3ncccn3c2Nc2ccc3c(c2)OCO3)cc1 7.55%
CC(C)OC(=O)/C(=C/c1ccc2c(c1)c1ccccc1n2C)NC(=O)c1ccccc1 3.18%
COc1ccc2c(c1)-c1nc(/N=C/c3ccc(O)cc3)sc1CC2 15.8%
COc1ccc2c(c1)-c1nc(/N=C/c3c(O)ccc4ccccc34)sc1CC2 23.1%
Cn1nc(-c2ccccc2)cc1NC(=O)C1CCCCC1 5.74%
Nc1ccc(C(=O)c2cccs2)cc1 6.86%
Cc1ccc(C(=O)c2cc(C)sc2N)cc1 19.1%
N=C1/C(=C\c2coc3ccccc3c2=O)C(=O)N=C2SC=CN12 34.7%
CSC1=NSC2=NC(=O)/C(=C/c3coc4ccc(O)cc4c3=O)C(=N)N12 17.7%
CCSC1=NSC2=NC(=O)/C(=C\c3coc4ccccc4c3=O)C(=N)N12 28.2%
CSC1=NSC2=NC(=O)/C(=C/c3coc4ccccc4c3=O)C(=N)N12 12.2%
N=C1/C(=C/c2coc3ccccc3c2=O)C(=O)N=C2SC(c3ccco3)=NN12 51.6%
CC(C)CSC1=NSC2=NC(=O)/C(=C\c3coc4ccccc4c3=O)C(=N)N12 13.7%
COc1ccccc1N1CCN(C(=O)c2oc3ccc(F)cc3c2C)CC1 -1.49%
O=C(CC(Sc1ccc(Br)cc1)C(=O)O)c1ccc(F)cc1 (stereo not drawn) 7.72%
Cc1ccc(SC(CC(=O)c2ccc(C)cc2)C(=O)O)cc1 (stereo not drawn) 19.4%
CN1C(=O)C2C(c3ccc(N(C)C)cc3)NN(Cc3ccccc3)C2C1=O (stereo not drawn) 19.9%
COc1ccc(C2=NN(Cc3ccccc3)C3C(=O)NC(=O)C23)cc1 (stereo not drawn) 4.68%
CCOC(=O)N1CCN(c2cc(=O)n(-c3ccc(OC)cc3)c(=O)[nH]2)CC1 -2.27%
Cc1ccccc1CNC(=O)Cn1ccc2cc(S(=O)(=O)N3CCCCCC3)ccc21 5.82%
O=C(COC(=O)c1ccc(CO)cc1)Nc1ccc(OC(F)F)cc1 -2.98%
Cc1nnc(NC(=O)CCS(=O)(=O)c2ccccc2)s1 19.4%
Cn1c(CO)nc2cc(N)ccc21 24.9%
Nc1ccc2c(c1)nc(Cc1ccccc1)n2CCO 32.4%
Cn1ccnc1Sc1cc(Cl)ccc1[N+](=O)[O-] 1.59%
CCOC(=O)C1=NN(C(C)=O)C2(CC(=O)N(c3ccc(C)c(C)c3)C2=O)C1 (stereo not drawn) 10.2%
O=C(NCC1CCCO1)C1CCN(C2CCN(C3CCCCCC3)CC2)CC1 (stereo not drawn) 6.53%
CSc1nc(C)c(CCOCc2ccc(F)cc2)c(=O)[nH]1 6.59%
COc1ccccc1N1C(=O)C2CC(C)=C(C)CC2C1=O (stereo not drawn) 6.96%
COc1ccccc1N1C(=O)CC(Sc2nc(C)cc(C)n2)C1=O (stereo not drawn) 5.59%
CCCCOc1ccc(C2(C)NC(=O)NC2=O)cc1 (stereo not drawn) 3.93%
COc1ccc(S(=O)(=O)N(CC(=O)NCc2ccncc2)c2ccc(C)cc2)cc1OC 7.04%
CN(CC(=O)Nc1ccc(F)cc1)C(=O)COC(=O)Cc1cccs1 8.61%
O=C(C1=NN[C@@H]2C(=O)N(c3cccc(F)c3)C(=O)[C@H]12)C(c1ccccc1)c1ccccc1 1.36%
Cn1cc(C(=O)c2cccc(Cl)c2)cc1/C=N\O -2.98%
CC(=O)c1ccc(OC(=O)CN2C(=O)c3ccccc3C2=O)cc1 14.1%
O=S(=O)(c1cccs1)N1CCN(c2ccc(Cl)cc2)CC1 2.25%
O=C(CCC(=O)N1CCN(c2cccc(Cl)c2)CC1)c1cccs1 1.82%
O=C(NC(=S)N1CCN(c2ccc(F)cc2)CC1)c1cccs1 1.9%
O=S(=O)(c1cccs1)N1CCN(c2ccccc2)CC1 1.66%
S=C(NCCc1ccccc1)N1CCCC1 7.81%
CC(=O)c1ccc(N2CCN(C(=O)CCC(=O)c3cccs3)CC2)cc1 4.57%
Oc1ccccc1N1CCN(C(=S)NCCc2ccccc2)CC1 7.92%
O=C(NC(=S)N1CCCCC1)c1cccs1 9.19%
CN1CCN(CCc2nc3cc(NC(=O)COc4ccc([N+](=O)[O-])cc4)ccc3n2C)CC1 16.7%
O=C(NCC1CCCO1)c1cn(-c2ccccc2)nc1-c1ccc(F)cc1 (stereo not drawn) 27.6%
COc1cc(S(=O)(=O)N2CCOCC2)cc(C(=O)c2nccn2C)c1OC -1.37%
CN(C(=O)COC(=O)CNC(=O)c1ccc(C(C)(C)C)cc1)c1c(N)n(Cc2ccccc2)c(=O)[nH]c1=O 6.23%
COc1cnc(-c2ccccn2)nc1Oc1cccc(Cl)c1 30.5%
